Laboratory results taken from the supplement of paper PMC3334620.
Over roughly 33,000 sequences, “E-score (-0.5 to 0.5)” has its median near -0.012; the highest 2% begin near 0.27. The list comes from a sample in which the highest values are over-represented; it also holds similar and randomly drawn sequences.

Target: T1, Vhr1 (UniProt P40522)
T1 sequence: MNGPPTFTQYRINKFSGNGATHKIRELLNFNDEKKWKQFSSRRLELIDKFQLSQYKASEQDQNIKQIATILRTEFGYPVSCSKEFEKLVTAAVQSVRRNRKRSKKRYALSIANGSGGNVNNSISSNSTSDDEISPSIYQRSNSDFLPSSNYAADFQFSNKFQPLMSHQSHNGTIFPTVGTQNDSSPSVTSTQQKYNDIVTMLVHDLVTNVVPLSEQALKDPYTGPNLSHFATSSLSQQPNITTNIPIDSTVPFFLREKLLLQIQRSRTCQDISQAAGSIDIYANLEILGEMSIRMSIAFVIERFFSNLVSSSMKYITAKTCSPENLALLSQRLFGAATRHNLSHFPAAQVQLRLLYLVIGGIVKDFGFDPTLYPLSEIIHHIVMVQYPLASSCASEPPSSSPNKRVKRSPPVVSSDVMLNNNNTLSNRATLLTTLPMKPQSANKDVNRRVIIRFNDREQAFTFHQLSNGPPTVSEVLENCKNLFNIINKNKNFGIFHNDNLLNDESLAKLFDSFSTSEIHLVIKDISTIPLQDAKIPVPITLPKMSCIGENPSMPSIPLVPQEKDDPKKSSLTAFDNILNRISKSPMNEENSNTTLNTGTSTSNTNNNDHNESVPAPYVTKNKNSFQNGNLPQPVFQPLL
Experiment: PBM E-score (8-mer binding enrichment) (E-score (-0.5 to 0.5)); higher = stronger / more preferred TF binding
Settings: protein concentration: 200 nM; construct: GST-full length
Method: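 Universal 'all 10-mer' protein binding microarrays (Agilent AMADID 015681) probed with GST-tagged S. cerevisiae TFs (full-length or DBD) made by in vitro transcription/translation (PURExpress), about 100-200 nM. Bound TF was detected with fluorescent anti-GST. Each ungapped 8-mer (which stands for itself and its reverse complement) is scored by the PBM enrichment score (E-score), a modified Wilcoxon-Mann-Whitney statistic from -0.5 to +0.5, computed with the Universal PBM Analysis Suite. Scale: above 0.35 generally sequence-specific binding.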

| Sequence | PBM E-score |
| --- | --- |
| ACCGATGA | 0.00055 |
| ATGACTGG | 0.298 |
| ACGGTAAC | 0.0764 |
| GTACTCAC | 0.263 |
| GTCTGAAA | -0.0548 |
| CCGGCCGC | -0.048 |
| ATGAGTGC | 0.0758 |
| CGTCGACG | 0.161 |
| ATATAGAA | 0.11 |
| ACCACATC | 0.276 |
| CGTCAGCC | 0.044 |
| GGAAGAAC | 0.0668 |
| AGAAATCT | -0.217 |
| ATATATAA | 0.247 |
| CGTCACGA | 0.00392 |
| CCGAGTCG | 0.336 |
| CCCGAGTA | 0.184 |
| CCGATCAC | 0.0847 |
| CACAATGG | 0.176 |
| GAAGAGTC | 0.194 |
| ACGGAGTA | 0.0079 |
| ATTCACCC | 0.135 |
| ATATTCTA | 0.122 |
| CACGAATC | 0.288 |
| GTGGCTTA | -0.111 |

| Sequence | PBM E-score |
| --- | --- |
| CCGACTCA | 0.417 |
| GAGTTGGC | 0.161 |
| GGGACTAA | -0.209 |
| CTTCATTC | -0.0777 |
| CACTCACC | 0.206 |
| GAAAGTTC | -0.349 |
| GATTCAGA | 0.305 |
| GATAGTCC | 0.0259 |
| CTCATCAC | 0.0121 |
| ACTGGCGA | 0.124 |
| CGTGAGAC | 0.0393 |
| CCCTCTAC | -0.113 |
| AGGAGGGA | -0.101 |
| ACACTCAC | 0.281 |
| GACTACTC | 0.31 |
| TGAATCCA | 0.185 |
| CTGAATCC | 0.224 |
| AGTCACGA | 0.411 |
| CGTCTCCA | 0.149 |
| ATGATTAG | 0.317 |
| ATTTGGTG | -0.068 |
| CTTGTAAA | -0.0609 |
| CGTCCTAA | 0.0547 |
| ACTCATGC | 0.322 |
| AATCAATC | 0.186 |

| Sequence | PBM E-score |
| --- | --- |
| TCACCCCA | 0.305 |
| ACCCACCC | 0.397 |
| GAAAGTCC | -0.317 |
| GACCCAAA | 0.0473 |
| ACGAATCC | 0.117 |
| CTCACTGC | -0.102 |
| TACCAACA | 0.145 |
| GCGAAGAA | -0.191 |
| AGTCATAT | 0.421 |
| ACACTTTA | -0.0402 |
| GCACCTGA | -0.00933 |
| CCACACCA | 0.141 |
| ATATATCC | 0.273 |
| AGGGTCGA | 0.158 |
| CGCCACGA | -0.0781 |
| GTGGGTGA | 0.331 |
| AGGATGAT | 0.309 |
| GAATCACC | 0.392 |
| ATTCTGGG | -0.107 |
| TATATACA | 0.162 |
| GATCAACA | -0.0766 |
| CTACTTCC | -0.0528 |
| AATCAGTG | 0.0903 |
| AGAGACTC | 0.222 |
| ACTATGAC | 0.286 |

| Sequence | PBM E-score |
| --- | --- |
| ACTATATA | 0.274 |
| CTTGCGGC | -0.0654 |
| AAAGTCAG | 0.119 |
| TACCAAGA | 0.0906 |
| CCGCTAGC | -0.266 |
| AATCATAC | 0.4 |
| ACCCTATG | 0.136 |
| AGTACTCA | 0.171 |
| CCCGCCCG | 0.259 |
| ACACACGG | 0.155 |
| AAACGCAC | 0.142 |
| AAGAGGAT | -0.0743 |
| AACTATGA | 0.22 |
| CCTTGACC | -0.111 |
| ATCATGCC | 0.0697 |
| TCAAGCGA | -0.0594 |
| ACTAGGCT | 0.154 |
| ACGCAGTC | 0.169 |
| ATGGGCTG | 0.198 |
| ATTAGCGA | 0.142 |
| AACTGGGC | -0.165 |
| GGGATGAA | -0.00977 |
| GGAATCAC | 0.388 |
| CGCGCGAC | 0.162 |
| AAGTCGTA | -0.0973 |

| Sequence | PBM E-score |
| --- | --- |
| CACTCATA | 0.179 |
| ATCATGGC | 0.143 |
| CATCATGG | 0.152 |
| ACAGGTTG | 0.0217 |
| GGTGACGA | 0.113 |
| GCCACCAC | -0.0307 |
| ACATGACT | 0.446 |
| ATGATATA | 0.0327 |
| CCGGCCGG | 0.282 |
| GTTGACTA | 0.261 |
| CACGACTC | 0.378 |
| GCAGCCCA | 0.0376 |
| CCAACAGA | -0.0653 |
| TCTCATCA | -0.131 |
| AGAAAATA | -0.0162 |
| GCGCCAAC | -0.0311 |
| GTCACGCA | 0.0821 |
| GATTTCCA | 0.0482 |
| CGAGCTCA | 0.144 |
| GCTCTCAA | -0.0323 |
| TAGTCGGA | 0.203 |
| TGATGGAA | 0.0625 |
| AATCATTA | 0.222 |
| GGGAGGAC | -0.0865 |
| CGAGTCAA | 0.278 |

| Sequence | PBM E-score |
| --- | --- |
| ATTGTTTC | 0.217 |
| CCATAGTC | 0.225 |
| AGTGATTA | 0.216 |
| CGTCAGCA | -0.11 |
| CATTAGTC | 0.257 |
| CTTGATTC | 0.214 |
| AGTGATTC | 0.285 |
| AAGCCACT | -0.0197 |
| CACCCGTC | 0.0428 |
| GACTCACC | 0.469 |
| CCAATCAG | -0.0885 |
| ACAGTATG | 0.277 |
| GATTCCGA | 0.287 |
| ACTCGCGA | 0.227 |
| GTGAATAA | 0.16 |
| AGAATAGG | 0.026 |
| CAGAGAGG | -0.086 |
| AGTCAGAG | 0.386 |
| CACGGCGG | 0.102 |
| GCACACAC | 0.178 |
| GGGATTCA | 0.134 |
| ATTTGACA | -0.00873 |
| TAGCCTGA | 0.0109 |
| GTGCGAAC | -0.037 |
| ACTCGCGC | 0.273 |

| Sequence | PBM E-score |
| --- | --- |
| AAGTCATC | 0.323 |
| AACTACTC | 0.19 |
| CACCTGCA | 0.0182 |
| ATCCTACC | 0.0595 |
| GGTCGGCA | -0.138 |
| GATTCACA | 0.326 |
| AAAATCAT | 0.151 |
| TATGGAGA | -0.137 |
| ACCCAGGC | 0.302 |
| ATCCATCA | 0.289 |
| GGGCTTAC | -0.00595 |
| CATACTGA | 0.123 |
| AGGACTGC | -0.19 |
| CGACTACC | 0.22 |
| CCTATCAA | -0.182 |
| CCCACCCC | 0.389 |
| ACGACTTG | -0.0454 |
| AGTCGGAC | -0.0678 |
| GAGACACA | 0.14 |
| GAATCAAA | -0.0259 |
| ATCTTCTG | -0.113 |
| CGAGTCCC | 0.186 |
| CAATTTTC | -0.0832 |
| CACGCGTC | 0.275 |
| AAAATCTT | -0.316 |
